Results as given in the supplement of paper PMC10127200.
Counter-ions that a name gives are not always drawn.

Columns and labels:
Test in all cases: Euclidean distance of Cell Painting phenotypic profile (signed KS, 77 features) to DMSO centroid (dimensionless distance); 5 or 10 uM (library dependent); higher = stronger phenotypic change vs DMSO (phenoactivity)
Settings in all cases: 48 h
786-O = system: 786-O
Summary of the method: (§1)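 Phenoactivity is defined as the Euclidean distance from a compound profile to the median vehicle profile. Each profile comprised 77 Harmony features, scored as signed Kolmogorov-Smirnov statistics versus same-plate vehicle wells, then plate-position corrected, correlation-weighted and replicate-averaged at the top dose. Five cancer lines and one healthy fibroblast line were exposed to library compounds for 48 h at 10 or 5 uM (0.1% DMSO final).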

A549 = system: A549
Summary of the method: as §1

DU145 = system: DU145
Summary of the method: as §1

FB = system: FB
Summary of the method: as §1

HEPG2 = system: HEPG2
Summary of the method: as §1

OVCAR4 = system: OVCAR4
Summary of the method: as §1

SMILES	Euclidean distance (786-O)	Euclidean distance (A549)	Euclidean distance (DU145)	Euclidean distance (FB)	Euclidean distance (HEPG2)	Euclidean distance (OVCAR4)
CCCCNc1ncc(-c2ccc(CN3CCOCC3)cn2)c(NC2CCC(O)CC2)n1 (stereo unspecified)	0.709	1.2	0.694	1.26	0.659	0.882
COc1ccc2cc(CCC(C)=O)ccc2c1 [Nabumetone]	0.791	1.11	0.872	0.947	0.532	1.55
OCCn1cc(-c2ccc3c(c2)CC/C3=N\O)c(-c2ccncc2)n1	1.79	0.879	1.22	1.93	0.823	1.88
COc1cc2/c(=N/c3ccc(Br)cc3F)nc[nH]c2cc1OCC1CCN(C)CC1 [Vandetanib (ZD6474)]	1.3	2.59	2.38	2.66	1.7	2.94
O=C(O)c1ccc(N2C(=O)/C(=C\c3ccc(-c4ccc([N+](=O)[O-])cc4)o3)C=C2c2ccccc2)cc1	0.841	1.23	0.74	0.72	1.83	0.995
COc1ccc(-c2ccc3c(N4CCOC[C@@H]4C)nc(N4CCOC[C@@H]4C)nc3n2)cc1CO	4	3.49	2.25	5.02	2.55	3.73
CCC(=O)Oc1ccc2c(c1)CCC1C2CCC2(C)C(OC(=O)CC)CCC12 (stereo not drawn) [17-Beta-Estradiol-3.17-Dipropionate]	1.55	0.8	1.46	1.21	0.326	0.98
N#CC[C@H](C1CCCC1)n1cc(-c2ncnc3[nH]ccc23)cn1 [Ruxolitinib Phosphate]	1.96	1.67	1.41	1.39	1.1	1.26
CN1C(C(=O)Nc2ccccn2)=C(O)c2sc(Cl)cc2S1(=O)=O [Lornoxicam]	0.853	0.623	0.95	0.965	1	0.799
COc1ccc(COc2ccc(Cc3cnc(N)nc3N)cc2OC)cc1	0.708	1.1	0.739	1.13	2.08	0.792
CO[C@H]1/C=C/O[C@@]2(C)Oc3c(C)c(O)c4c(c3C2=O)C2=NC3(CCN(CC(C)C)CC3)NC2=C(NC(=O)/C(C)=C\C=C\[C@H](C)[C@H](O)[C@@H](C)[C@@H](O)[C@@H](C)[C@H](OC(C)=O)[C@@H]1C)C4=O [Rifabutin]	1.26	0.759	1.51	1.08	2.11	1.35
Cc1cc(C2CCCCC2)n(O)c(=O)c1 [Ciclopirox]	2.74	2.85	2.81	3.29	3.45	3.51
Cn1c(N2CCCCS2(=O)=O)nc(C(=O)NCc2ccc(F)cc2)c(O)c1=O	3.24	2.86	4.79	2.83	3.37	3.36
O=C(O)C1(C(=O)O)CCC1.[NH2-].[NH2-].[Pt+2] [Carboplatin]	2.76	1.98	2.65	2.23	2.58	2.66
O=c1c2ccccc2nc2n1CCc1c-2[nH]c2ccccc12 [Rutaecarpine]	0.752	1.05	1.52	1.22	1.08	1.48
O=C(NCc1cccc(O)c1)Nc1nc(-c2ccncc2)cs1	1.82	1.54	3.26	3.61	1.47	1.88
CNCc1cc(-c2ccccc2F)n(S(=O)(=O)c2cccnc2)c1 [Vonoprazan Fumarate (TAK-438)]	0.884	0.5	0.972	1.23	0.474	0.89
COc1cc2c(Oc3ccc4[nH]c(C)cc4c3F)ncnc2cc1OCCCN1CCCC1 [Cediranib Maleate]	4.34	4.46	3.51	4.67	4.09	5.11
CC[C@H](C)C(=O)O[C@H]1CCC=C2C=C[C@H](C)[C@H](CC[C@@H]3C[C@@H](O)CC(=O)O3)[C@H]21 [Mevastatin]	2.6	1.88	0.707	3.12	1.43	1.64
CCN(CC)CCOC(=O)c1ccc(N)cc1Cl [Chloroprocaine HCl]	0.962	0.947	0.943	0.861	0.503	1.07
C1N2CN3CN1CN(C2)C3 [Methenamine]	1.23	0.437	0.592	0.896	0.586	1.2
CN(C)CCCN1c2ccccc2Sc2ccc(Cl)cc21 [Chlorpromazine]	1.47	1.98	1.56	2.21	2.01	1.04
C[C@]1(O)C[C@@H](c2nc(-c3ccc4ccc(-c5ccccc5)nc4c3)c3c(N)nccn32)C1 [OSI-906 (Linsitinib)]	1.12	1.34	0.877	1.19	1.12	1.27
CC(=C(CCOC(=O)C(C)C)SSC(CCOC(=O)C(C)C)=C(C)N(C=O)Cc1cnc(C)nc1N)N(C=O)Cc1cnc(C)nc1N (stereo in doubt) [Sulbutiamine]	1.35	0.871	0.854	1.12	0.637	1.49
CNCC[C@@H](Oc1ccccc1C)c1ccccc1 [Atomoxetine HCl]	1.37	1.23	0.627	0.866	0.422	1.22
CN(C)C[C@@H]1CCn2cc(c3ccccc32)C2=C(C(=O)NC2=O)c2cn(c3ccccc23)CCO1	3.81	3.95	4.1	3.89	3.22	4.42
